Common to all, as to assay: NCI-60 one-dose screen, 48 h (100 = growth as untreated, 0 = no growth, -100 = all killed)
Details in all cases: 10 µM unless noted

Experiment [1] has as its system HCT-15 colon.
Experiment [2] has as its system HT29 colon.
The subject of experiment [3] is SNB-75 CNS.
In experiment [4] the test system is SNB-19 CNS.
In experiment [5] the test system is U251 CNS.
Experiment [6] concerns PC-3 prostate.
The subject of experiment [7] is SK-MEL-5 melanoma.
Experiment [8] relates to UACC-62 melanoma.
Experiment [9] concerns LOX IMVI melanoma.
Experiment [10] has as its system SK-MEL-28 melanoma.
Experiment [11] concerns SK-MEL-2 melanoma.
Experiment [12] has as its system EKVX NSCLC.
Experiment [13] concerns SN12C renal.
Experiment [14] concerns UO-31 renal.
The subject of experiment [15] is TK-10 renal.
The test system of experiment [16] is ACHN renal.
Experiment [17] deals with CAKI-1 renal.
The subject of experiment [18] is A498 renal.
Experiment [19] concerns CCRF-CEM leukemia.
Experiment [20] deals with MOLT-4 leukemia.

About 83,000 compounds went through this panel and 20% of them were active in at least one assay; those are over-represented in the sample as a whole.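 Treatment: one concentration, 48 hours, 96-well format. Scoring: percent growth, with anything below 10 considered active.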 Unmarked numbers belong to inactive results. Active and inactive are the calls of the source.

As to `Cc1nc(N2CCOCC2)sc1S(N)(=O)=O`, the growth in [1] was 105%; in experiment [2], 102%; in experiment [3], -0.593% (active); in [4] it was 102%; in experiment [5], 92.9%; in experiment [6] it was 92.3%. Also, the growth in [7] is 100%; in [8], 94%; in experiment [9], 95.8%; in experiment [10] it was 104%; in experiment [11] it was 98.6%; in [12] it was 101%. For the same molecule, the growth in experiment [13] was 94.5%; in [14] it was 86.5%; in experiment [15], 90.1%; in [16], 100%; in [17], 96.9%; in [18] it was 93.4%. Besides, the growth is 105% in experiment [19] and 107% in experiment [20].

Consider `O=C(Nn1c2c(sc1=Nc1ccccc1)C(=O)c1ccccc1C2=O)c1cc2ccc1CCc1ccc(cc1)CC2`, for which the growth in [1] is 51.3%; in experiment [2], 91.8%; in experiment [3], 36.3%; in [4], 60.7%; in [5], 82.6%; in experiment [6] it was 66.3%. In addition, the growth in experiment [7] is 39.7%; in [8], 70.8%; in experiment [9] it was 62.2%; in experiment [10], 92.4%; in [11], 75.2%; in experiment [12] it was 70.4%. Further, the growth in [13] is 70.2%; in experiment [14] it was 33.6%; in experiment [15], 108%; in experiment [16], 42.7%; in experiment [17], 32.1%; in experiment [18] it was 93.7%. The values for the growth in experiment [19] and in experiment [20] were 79.8% and 83.3%, respectively.

In the case of `O=C1/C(=C/c2ccc(Cl)c(Cl)c2)CN(C(=O)C(Cl)Cl)C/C1=C\c1ccc(Cl)c(Cl)c1`, the growth in [1] is -62.1% (active); in experiment [2], -4.7% (active); in experiment [3], -70.7% (active); in [4] it was -93.7% (active); in [5], -92.4% (active); in experiment [6] it was -45.6% (active). The growth is -79.4% (active) in experiment [7]; -46.9% (active) in experiment [8]; -91.7% (active) in experiment [9]; -64.4% (active) in experiment [10]; -3.03% (active) in experiment [11]; -61.7% (active) in experiment [12]. The growth in experiment [13] was -76% (active); in experiment [14] it was -99.3% (active); in experiment [15], -50.8% (active); in experiment [16] it was -100% (active); in experiment [17] it was -74% (active); in [18], -91.2% (active). Besides, the growth in [19] was 4.82% (active); in experiment [20], -0.286% (active).

As to `O=C(CSc1nc(-c2ccccc2)[nH]c1S(=O)(=O)c1ccccc1)NC1CC1`, the growth in [1] is 28.2%; in [2], 95.1%; in experiment [3], 98.1%; in experiment [4] it was 101%; in experiment [5], 20.1%; in experiment [6], 80.8%. Also, the growth in experiment [7] was 35.6%; in [8], 94.6%; in experiment [9], 44.8%; in experiment [10], 120%; in experiment [11], 102%; in experiment [12] it was 65.1%. The growth in experiment [13] is 96.5%; in [14], 89.2%; in experiment [15] it was 87.2%; in [16], 104%; in experiment [17] it was 99.2%; in [18], 72.9%. Besides, the growth is 93.4% in experiment [19] and 93.8% in [20].

Regarding `OCCCC1CCN(C(Cc2ccccc2)c2ccccc2)CC1` (stereo not given), the growth in experiment [1] was 100%; in experiment [2], 76.5%; in experiment [3], 84.2%; in [4] it was 101%; in experiment [5], 93.2%; in experiment [6] it was 70.8%. For the same molecule, the growth is 101% in experiment [7]; 97.7% in [8]; 93.2% in [9]; 64.8% in experiment [10]; 52% in experiment [11]; 96.2% in experiment [12]. Further, the growth in experiment [13] was 102%; in experiment [14], 78.3%; in experiment [15] it was 84.1%; in experiment [16], 81.8%; in [17] it was 91.4%; in experiment [18] it was 97.9%. In addition, the growth in experiment [19] is 100%; in experiment [20], 99.1%.

In the case of `N=C(N)c1ccc(-c2ccc(-c3ccc(Cl)cc3)s2)nc1`, the growth was -78.1% (active) in [1]; -38.1% (active) in [2]; 95.8% in experiment [3]; 49.9% in [4]; -68.1% (active) in experiment [5]; -75.3% (active) in experiment [6]. Moreover, the growth in experiment [7] was 82.8%; in experiment [8], 89.9%; in experiment [9] it was -89% (active); in [10], 108%; in experiment [11], 103%; in [12] it was 59.1%. Moreover, the growth was 52.5% in experiment [13]; 44.6% in [14]; 103% in [15]; -75.9% (active) in experiment [16]; -65% (active) in experiment [17]; 84.5% in [18]. For the same molecule, the values for the growth in [19] and in experiment [20] were -45.8% (active) and -57.8% (active), respectively.

For the molecule `O=S(=O)(Nc1cc(Br)c(O)c2ccccc12)c1ccc(F)cc1`, the growth in [1] was 86.8%; in experiment [2], 113%; in experiment [3], 100%; in experiment [4] it was 108%; in [5], 35.4%; in [6] it was 32%. In addition, the growth in [7] is 48.9%; in experiment [8], 54.2%; in [9], 0.868% (active); in experiment [10] it was 81.1%; in experiment [11], 87.8%; in experiment [12], 109%. In addition, the growth in [13] is 49.3%; in experiment [14], 48.5%; in [15], 123%; in experiment [16] it was 71.2%; in [17], 80.5%; in experiment [18] it was 89.9%. Moreover, the growth in [19] is 11%; in experiment [20], -40.3% (active).

(Values after PubChem BioAssay (NCI).)
